# An excerpt weighted towards active compounds, which were near 10% of everything screened.
# Lmaj promast – inhibitors of Leishmania major promastigote growth. Leishmania major promastigotes, resazurin fluorescence viability. inhibition, % at 10 µM. 200,000 tested, 9% active. AID 1063; in the data active means inhibition above about 50%;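 further: promastigotes grown with compound for 44 hours at 28 °C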
# Insulin prom inh – TRM-6 insulin promoter activity inhibition | TRM-6 cells (human fetal islet line), insulin promoter-eGFP reporter, imaging; reporter expression induced with tamoxifen | inhibition, % at 2 µM | 130,000 tested, 0.9% active | AID 1273;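 active means inhibition above the mean plus 3 SD, with well images judged a real hit on visual review, cut at about 60% in these data, passing the limit was not always enough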
# ROMK mod – modulators of human ROMK potassium channel. 130,000 tested, 2% active. P48048. AID 1918. Tet-inducible ROMK, thallium flux fluorescence; actives lie on both sides. B-score at 10 µM;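 active means signal ratio slope over the read window, or its plate-corrected B-score, at least 3 SD from the plate mean, either direction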;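 further: B-score of the F/F0 ratio slope over 7 to 12 s after thallium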
# Target sequence (P48048 whole entry, looked up): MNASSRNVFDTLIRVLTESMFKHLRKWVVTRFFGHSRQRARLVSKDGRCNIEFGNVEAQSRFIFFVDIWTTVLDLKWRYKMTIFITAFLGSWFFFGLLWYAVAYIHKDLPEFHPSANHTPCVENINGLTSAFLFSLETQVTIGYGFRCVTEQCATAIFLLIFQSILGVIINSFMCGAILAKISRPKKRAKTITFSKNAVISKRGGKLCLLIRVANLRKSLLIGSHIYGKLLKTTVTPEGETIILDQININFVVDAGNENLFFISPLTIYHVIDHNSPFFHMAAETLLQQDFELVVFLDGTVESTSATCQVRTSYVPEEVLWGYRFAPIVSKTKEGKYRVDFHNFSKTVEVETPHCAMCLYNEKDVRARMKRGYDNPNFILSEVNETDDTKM
# bCat KO growth – beta-catenin-lacking colon tumor cell growth suppression. HCT116 beta-catenin knockout viability, CellTiter-Glo, 60 h; stronger effect = lower value. viability, % at 10 µM. 140,000 tested, 1.5% active. AID 818;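 active means viability at or under a set limit, the compound median less 4 SD, cut at about 6% in these data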;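 further: 0% = Hyamine 1622 control at 20 µM and 100% = untreated cell control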
# PTEN del growth – PTEN-deleted cell growth suppression | HCT116 PTEN-null viability, CellTiter-Glo, 60 h; stronger effect = lower value | viability, % at 10 µM | 140,000 tested, 1.2% active;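 active means viability at or below a set limit, 4 SD under the median of all tested compounds, cut at about 3.7% in these data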;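 further: PTEN knockout HCT116 line with beta catenin targeted HCT116 as companion control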
# p97 inhibitor – blocks human p97 ATPase activity; P55072; recombinant p97 ATPase, Kinase-Glo ATP luminescence, 3 h; inhibition, % at 8 µM; 220,000 tested, 0.42% active; AID 1481; in the data active means inhibition above about 15%;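 further: 0% = DMSO vehicle and 100% = wells lacking enzyme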
# * marks the source's active call; other numbers are inactive results; nt = no result shown; ! = a repeat was not active.
SMILES,Lmaj promast,Insulin prom inh,ROMK mod,bCat KO growth,PTEN del growth,p97 inhibitor
CC(=O)Sc1nc(-c2ccccc2)[nH]c1S(=O)(=O)c1ccc(C)cc1,-7,-74,-0.69,nt,nt,4
CC(=O)NCc1ccc(C(=O)O)cc1,nt,nt,nt,nt,nt,2
COc1ccccc1CC(=O)Nc1ccc2nc(C)sc2c1,61*,nt,nt,98,89,-4
COc1ccccc1NC(=O)COc1ccc(Br)cc1CNC1CCCC1,94*,nt,-0.9,nt,nt,-3
Cc1ccccc1NC(=O)CSCc1nc(N)nc(Nc2ccccc2C)n1,0,nt,nt,87,98,1
COC(=O)N/N=C/c1cc(N=Nc2ccccc2Cl)ccc1O,nt,nt,nt,nt,nt,-5
CCC(=O)Nc1cccc(C(=O)c2ccc(C)c(C)c2)c1,-6,nt,0.00028,nt,nt,0
COc1cccc(Nc2nc(NCC3CCCO3)c3ccccc3n2)c1 (stereo unspecified),100*,33,-1.6,1.3*,1.2*,3
NNc1nc(-c2ccccc2Cl)nc2sc3c(c12)CCCC3,31,-18,nt,86,77,-3
Cc1c(C(=O)OCC(=O)Nc2ccc(C(N)=O)cc2)cccc1[N+](=O)[O-],-11,nt,1.1,nt,nt,12
CCCC[n+]1ccn(C2=C([O-])c3ccccc3C(=O)/C2=N\S(=O)(=O)c2ccccc2)c1,38,-14,nt,2.1*,1.6*,7
Cc1cccc2cc(CN(Cc3nnnn3Cc3ccco3)C3CCCC3)c3nnnn3c12,59*,-20,nt,84,76,2
CC(C)=CC(=O)Nc1nnc(-c2ccccc2C)s1,2,-36,-0.55,nt,nt,-6
Cc1ccc(NC(=O)CN2c3cccc4cccc(c34)S2(=O)=O)cc1S(=O)(=O)N1CCOCC1,96*,9,nt,75,75,3
CS(=O)(=O)N1CCC(C(=O)Nc2cc(Cl)cc(Cl)c2)CC1,-2,-6,1.2,nt,nt,2
NC(=O)c1ccccc1NC(=O)Nc1cccc(Cl)c1Cl,65*,-6,-0.59,84,77,-7
COc1ccc(CCn2c(C)c(C(C)=O)c(C(C)=O)c2C)cc1OC,-3,-58,-0.034,nt,nt,3
COC(=O)c1ccc[n+](CC(=O)c2ccc(Br)cc2)c1,56*,38,nt,101,101,-1
O=C(Nc1cccc(F)c1)N1CC=C(n2c(=O)[nH]c3ccccc32)CC1,25,26,nt,69,78,-6
Clc1ccccc1-c1ccc(CN2CCN(c3ccccc3)CC2)o1,-6,nt,0.24,49,59,-10
CCc1ccc(NC(=O)CC2C(=O)N(c3ccc(C)cc3)C(=O)N2CCc2ccncc2)cc1 (stereo unspecified),51*,nt,-0.52,nt,nt,1
CCn1ncc([N+](=O)[O-])c1C(=O)Nc1c(C)nn(Cc2ccc(F)cc2)c1C,-3,nt,nt,nt,nt,2
Nc1nc(N2CCCCC2)nc2ccccc12,38,nt,-0.52,88,80,3
NC(=O)c1c(NC(=O)C2c3ccccc3Oc3ccccc32)sc2c1CCCCC2,-4,-12,-0.0046,82,85,2
N#Cc1cc(-c2ccccc2)cnc1Cl,-6,nt,nt,97,103,-4
SMILES,Lmaj promast,Insulin prom inh,ROMK mod,bCat KO growth,PTEN del growth,p97 inhibitor
CC(=O)N(CCCN(C)C)CCC(C)CCC=C(C)C (stereo unspecified),100*,45,-0.57,7,10,-2
FC(F)(F)c1ccc(-c2noc(CN3CCCN(C4CCCCC4)CC3)n2)cc1,84*,nt,-1.9,nt,nt,0
CC(=O)C1=C(C)NC(SCC(=O)c2ccc(Cl)cc2)=C(C#N)C1c1ccco1 (stereo unspecified),83*,-71,-0.0075,55,49,2
Cc1ccc(Cn2ccc(NC(=O)c3nn(C)cc3[N+](=O)[O-])n2)cc1,-6,nt,0.76,5.0*,2.6*,0
CCOc1ccc(OCc2cccc(C(=O)Nc3ccc(CN4CCCCC4)cc3)c2)cc1,96*,19,nt,1.5*,1.9*,-1
CC(C)NC(=O)C1CCN(C2CCN(CC3CC=CCC3)CC2)CC1 (stereo unspecified),9,nt,-0.29,nt,nt,-3
O=[N+]([O-])c1nn(-c2ccc3c(c2)OCCO3)n(O)c1=NC1CCCCCC1,87*,37,nt,79,72,1
CC(NC(=O)NCc1cccnc1)(C(F)(F)F)C(F)(F)F,-5,nt,-0.052,96,91,5
Nc1nc2ccccc2n1CCOc1ccccc1Cl,100*,nt,-3.9*,41,46,-6
CSCCOC(=O)COc1ccc(/C=N/NC(=O)c2c(Cl)cnn2C)cc1,nt,nt,nt,nt,nt,3
Cn1c(SCC(=O)N/N=C/c2cc([N+](=O)[O-])ccc2O)nnc1-c1ccccc1,nt,nt,0.66,nt,nt,8
CN(c1cccc(Cl)c1)S(=O)(=O)c1cccc(C(=O)Nc2nc3ccccc3[nH]2)c1,99*,nt,nt,10,7,3
COc1ccc(NC(=S)NC2CCN(Cc3ccccc3)CC2)cc1OC,22,nt,-0.039,nt,nt,-5
CCn1c(/C=C/c2ccccc2)nc2ccccc21,77*,nt,nt,50,55,-21
O=C(Nc1ccc2c(c1)OCO2)C1CCN(C(=O)CSc2ncnc3ccccc23)CC1,79*,15,-0.1,nt,nt,3
Cc1ccc(C(=O)N2CCN(C(=O)c3ccc(C)cc3)C2)cc1,1,nt,0.29,nt,nt,-1
O=C(N/N=C/c1ccco1)c1cc(-c2cccc(Br)c2)nc2ccccc12,40,50,-0.49,82,68,6
CN(C)C(CNC(C(=O)Nc1ccc([N+](=O)[O-])cc1Br)c1ccccc1)c1ccccc1 (stereo unspecified),20,nt,-0.03,nt,nt,0
O=C(CNC(=O)c1ccncc1)N/N=C/c1ccccc1[N+](=O)[O-],18,44,0.029,nt,nt,0
Cc1c2c(n3c(nc4ccccc43)c1C#N)N(c1ccccc1)CC2,53*,-25,nt,96,92,3
Cc1ccc2nc(NC(=O)c3ccc(S(=O)(=O)N4CCCc5ccccc54)cc3)sc2c1,98*,1,nt,57,60,6
Cc1oc2c(CN3CCCC3)c(O)ccc2c(=O)c1-c1ccc(Cl)cc1,97*,-15,0.18,90,108,0
Cn1cccc1Cc1nnc(SCC(=O)Nc2ccc3c(c2)OCO3)n1CCc1ccccc1,3,nt,nt,72,68,3
O=C(C1CCC(C(=O)N2CCc3ccccc32)CC1)N1CCc2ccccc21 (stereo unspecified),-3,65,nt,95,108,3
Cc1ccc2[nH]cc(C(=O)CN3CCN(C)CC3)c2c1,6,38,nt,80,98,12
SMILES,Lmaj promast,Insulin prom inh,ROMK mod,bCat KO growth,PTEN del growth,p97 inhibitor
CCOC(=O)C(C)Sc1nc(-c2ccccn2)ncc1OC (stereo unspecified),13,nt,0.31,nt,nt,2
COc1ccccc1/C=C/CN1CCN(Cc2ccc(F)cc2)C(CCO)C1 (stereo unspecified),83*,nt,-1.2,nt,nt,-1
CCN(CC)c1ccc(Nc2nc(N3CCOCC3)c3ccccc3n2)cc1,97*,7,nt,14,21,2
Cn1c(SCC(=O)OCC(=O)c2ccccc2)nnc1-c1cccs1,-9,56,0.79,94,92,5
COc1cc(/C=N/NC(=O)CCN2CCN(Cc3ccccc3)CC2)cc(OC)c1OC,52*,-42,0.053,74,79,1
c1ccc(Cn2nnnc2C(c2cccs2)N2CCc3ccccc3C2)cc1 (stereo unspecified),51*,-7,nt,62,55,-7

# Bioassay records (PubChem)
